Measured values as given in PubChem BioAssay AID641 (Vanderbilt High Throughput Screening Facility, 2007).
About 3,400 (5.9%) of roughly 58,000 compounds were called active. The full list was thinned out, with actives kept by preference. Unmarked numbers belong to inactive results.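 How the source made its calls: active means luminescence count or its row- and column-corrected plate score outside the 99.7% band of the plate's sample wells, on either side; inactive means the rest.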

Molecular target: D(1A) dopamine receptor (Homo sapiens) (UniProt P21728)
Assay: D1 CRE-luciferase signal change, two-sided – cell-based, HEK293 D1, dopamine EC30, D1 allosteric modulator project, primary screen (AID 641)
Conditions: dopamine EC30 potentiation, at 10 µM, actives deviate in either direction

D(1A) dopamine receptor (Homo sapiens), sequence (P21728 whole entry, looked up): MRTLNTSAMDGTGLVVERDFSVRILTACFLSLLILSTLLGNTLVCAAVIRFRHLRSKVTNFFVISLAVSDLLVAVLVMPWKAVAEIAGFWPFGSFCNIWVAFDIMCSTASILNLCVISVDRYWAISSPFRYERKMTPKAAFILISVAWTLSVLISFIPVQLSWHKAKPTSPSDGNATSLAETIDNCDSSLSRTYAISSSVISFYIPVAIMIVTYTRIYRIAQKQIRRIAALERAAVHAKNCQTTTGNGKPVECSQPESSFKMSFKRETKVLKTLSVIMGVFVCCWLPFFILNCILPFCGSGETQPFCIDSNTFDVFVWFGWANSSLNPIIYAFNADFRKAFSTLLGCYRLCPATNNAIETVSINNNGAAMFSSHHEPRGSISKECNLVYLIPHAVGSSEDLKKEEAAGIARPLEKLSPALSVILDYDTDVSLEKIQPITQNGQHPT

SMILES | B-score
O=C(COc1ccccc1Cl)Nn1cnnc1 | -0.264
CCOc1cc(C(=O)N2CCc3cc(OC)c(OC)cc3C2)ccc1OC(F)F | 15.1 (active)
Nc1ccc(S(=O)(=O)NC(=O)c2ccccc2)cc1 | 31.8 (active)
CCOc1cc(-c2nc3cc(C)ccn3c2NCC2CCCO2)ccc1O (configuration not stated) | -0.604
CCn1cc(C(=O)NCC2COc3ccccc3O2)c2cc(OC)c(OC)cc2c1=O (configuration not stated) | 5.22 (active)
COc1ccc(Nc2oc(-c3ccccc3Cl)nc2C#N)cc1 | 6.96 (active)
Cc1cc(C)nc(-n2nc(C)cc2NC(=O)c2ccc(Br)o2)n1 | 6.02 (active)
NC(=O)c1ccccc1NC(=O)c1ccccc1F | -0.754
Cn1cc(S(=O)(=O)N2CCC(Cc3ccccc3)CC2)c(=O)n(C)c1=O | 0.229
CC(C)CNS(=O)(=O)c1ccc(OCC(=O)Nc2ccc3c(c2)OCO3)c(Cl)c1 | 0.525
N#Cc1nc(-c2ccc(OCc3ccccc3)cc2)oc1NCCCN1CCOCC1 | -0.727
Cc1ccc(-c2nnc(SC(C)C#N)n2N)cc1 (configuration not stated) | -0.328
O=C(Nc1cccnc1)c1noc2c1CCCCC2 | -2.9 (active)
O=C(c1cnn2ccccc12)N1CCc2ccccc21 | -0.641
Cc1ccc(CNC(=O)CCCNC(=O)c2ccc(Cl)cc2)n1C | -1.3
CCC1C(C#N)=C(SC)NC2=C1C(=O)CC(C)(C)C2 (configuration not stated) | -0.282
CCCn1c(=NC(C)=O)c(C(=O)OCC)cc2c(=O)n3ccccc3nc21 | 4.16 (active)
O=C(c1cccs1)N1CCN(Cc2ccc3c(c2)OCO3)CC1 | -0.554
Cc1ccnc(N2CCCC(C(=O)Nc3cc(F)ccc3C)C2)n1 (configuration not stated) | -0.197
O=C(CSc1nnc(-c2cccs2)n1Cc1ccco1)c1ccc2c(c1)OCO2 | -1.01
CCc1ccc2oc(-c3ccc(N)cc3)nc2c1 | -5.51 (active)
COC(=O)c1c(NC(=O)CSc2nc3c(c(=O)n(C)c(=O)n3C)n2C(C)C)sc(C)c1C | 3.35
COc1ccc(-c2nc(CS(=O)CC(=O)N3CCc4ccccc4C3)c(C)o2)cc1 (configuration not stated) | -0.182
COc1ccc(C(=O)Nc2nncs2)c(OC)c1 | -0.602
CN(C)CCCNc1c2c(c(C#N)c3nc4ccccc4n13)CCC2 | 0.142

SMILES | B-score
Cc1ccc(S(=O)(=O)NC(=O)N2CCCC(C)(C)C2)cc1 | -6.08 (active)
CC(C)n1c(C(O)c2ccccc2)nc2ccccc21 (configuration not stated) | 3.08 (active)
Cc1ccccc1CSCC(=O)NC(=O)NC(C)(C)C | 0.485
CCOC(=O)C1CCCN(C(=O)CN(c2ccc(OC)cc2)S(=O)(=O)c2c(C)noc2C)C1 (configuration not stated) | 0.03
O=C(NCCCNCc1ccccc1)c1ccc(/C=N/O)nc1 | -0.581
CC(C)(C)n1nnnc1C(c1ccc2ncccc2c1)N1CCSCC1 (configuration not stated) | -0.519
COc1ccc(CCNc2ncnc3nc[nH]c23)cc1OC | 12.7 (active)
CC1CCCN(Cc2nc3c(c(=O)n(C)c(=O)n3C)n2Cc2cccc3ccccc23)C1 (configuration not stated) | -0.313
COC(=O)CSC1=C(C#N)C(c2ccccc2OC)C(C(=O)OC)C(=O)N1 (configuration not stated) | 0.897
O=C1c2oc3ccc(Br)cc3c(=O)c2C(c2cccc(F)c2)N1CCO (configuration not stated) | -0.882
N#Cc1nc(COc2ccc(-c3ccccc3)cc2)oc1NCc1cccnc1 | -1.5
CC(=O)c1cccc(NC(=O)c2ccncc2)c1 | -0.215
CCOc1ccc(OCC)c(NC(=O)C(NS(=O)(=O)c2ccc3c(c2)oc(=O)n3C)C(C)C)c1 (configuration not stated) | -0.175
CCOC(=O)N1CCN(C(=O)c2cnc3n(c2=O)CCS3)CC1 | 0.461
COc1ccc(N2CC(C)Cn3c2nc2c3c(=O)n(Cc3ccccc3F)c(=O)n2C)c(OC)c1 (configuration not stated) | 0.483
c1c2c(cc3sc(N4CCCCC4)nc13)OCCO2 | -4.94 (active)
O=C(CN1C(=O)CSc2ncccc21)N1CCOCC1 | -0.0289
N#CCCN1CCN(S(=O)(=O)c2ccc(S(=O)(=O)N3CCCC3)cc2)CC1 | 0.478
COc1ccccc1NC1=NC2(CCCC2)N=C(N)N1 | -3.14 (active)
N#Cc1ccc(COC(=O)Cn2nnc(-c3ccccc3)n2)cc1 | 0.71
CCCNS(=O)(=O)c1ccc2c(c1)CCCN2C(C)=O | -1.43
COc1cccc(C2/C(=C(/O)c3ccc(F)cc3)C(=O)C(=O)N2CCN(C)C)c1 (configuration not stated) | -0.0254
CCN1C(=O)CS/C1=N\c1nccs1 | 0.211
COc1ccc(S(=O)(=O)N2CCC(C(=O)N3CCOCC3)CC2)cc1OC | 1.55
Cc1ccc(SCc2cc(=O)[nH]c(N3CCCCC3)n2)cc1 | 1.14

SMILES | B-score
CN(C)c1cc(N)c2ccccc2n1 (tested in a mixture with another compound) | -2.66
CCc1ccccc1NC(=O)c1cccs1 | -0.318
COc1cc2cc(CN(CCN3CCCC3)C(=O)Nc3ccccc3Cl)c(=O)[nH]c2cc1OC | -0.557
COc1ccc(OC)c(C(=O)c2coc3ccc(OC)cc23)c1 | 0.803
C#CCN1C(=O)C(O)(CC(=O)c2cc(OC)ccc2OC)c2ccccc21 (configuration not stated) | 0.733
COc1ccc(S(=O)(=O)N(C)CC(=O)Nc2ccc3c(c2)OCCO3)cc1OC | 3.86 (active)
O=C1Nc2c(Br)cc(Br)cc2C1(O)N1CCOCC1 (configuration not stated) | 0.955
CCOc1ccccc1C1CC(c2ccccc2)Nc2nc(N)nn21 (configuration not stated) | 5.88 (active)
CC1CCCN(C(=O)c2ccc3c(c2)C(=O)N(CCC2=CCCCC2)C3=O)C1 (configuration not stated) | -0.192
COC(=O)Nc1c(C)n(C)n(-c2ccccc2)c1=O | -1.4
Cc1ccc(S(=O)(=O)N(C)CC(=O)N2CCc3ccccc32)cc1 | 1.86
O=C(COc1ccc2c3c(c(=O)oc2c1)CCC3)NC1CCCCC1 | -1.02
Cc1c(C(=O)NCC2CCCO2)sc2nc(-c3ccccc3)cn12 (configuration not stated) | 0.33
CN(CC(=O)NC1CCCCC1)S(=O)(=O)c1cccc2cccnc12 | -1.04
Cc1ccc(C(c2nnnn2CS(=O)(=O)c2ccc(C)cc2)N2CCC(C(N)=O)CC2)cc1 (configuration not stated) | 0.737
CCOC(=O)C1CCN(C(=O)Nc2ccc(Cl)cc2)CC1 | -0.339
N#C/C(=C1\CCCN1)c1nc(-c2ccccc2)cs1 | -1.24
CCCC(C(=O)N1CCOCC1)N1C(=O)C2C3C=CC(C3)C2C1=O (configuration not stated) | -0.388
O=P(c1cccs1)(c1cccs1)c1cccs1 | -0.658
CSc1nnc(CNC(=O)c2ccccc2)n1-c1ccc(F)cc1 | -0.759
O=C(CN1CCOCC1)Nc1c(-c2ccccc2)c2cc(Br)ccc2[nH]c1=O | 2.41
CC(C)C(=O)Nc1cccc(C(=O)Nc2ccc3c(c2)OCO3)c1 | -3.26 (active)
Cc1cccc2cc(C#N)c(N3CCCC3)nc12 | -0.4
Cc1ccc2nc3n(c(=O)c2c1)CCC3 | -0.684
Cc1nn(-c2ccccc2)c(CC(C)(C)C(=O)O)c1C(=O)O | 0.0788

SMILES | B-score
CCn1nc(C(=O)OCC(=O)N2c3ccccc3CC2C)c2ccccc2c1=O (configuration not stated) | 4.38 (active)
CCS(=O)(=O)NCCc1ccc(OC)c(OC)c1 | 0.864
CCc1ccc2oc(=O)cc(CN3CCCCC3C)c2c1 (configuration not stated) | 3.81 (active)
CC(C)OC(=O)CN1C(=O)c2ccccc2C1=O | 0.49
COc1ccc(CCNC(=O)CCCCn2c(=O)[nH]c3ccccc3c2=O)cc1OC | 0.358
CCOC(=O)c1cc(-c2ccc(Cl)s2)nc2c1c(C)nn2C | 0.665
CCOC(=O)C1CCCN(C(=O)c2sc3nc(C)nc(N4CCOCC4)c3c2C)C1 (configuration not stated) | -3.4 (active)
COc1ccc(CCNC(=O)CSc2nc(C)nc3c2oc2ccccc23)cc1OC | 1.41
NS(=O)(=O)c1ccc(NS(=O)(=O)/C=C/c2ccccc2)cc1 | 0.545
COc1ccc(C(=O)c2oc3ccc(Br)cc3c2NC(C)=O)cc1 | -0.206
CCC(C)(C)n1nnnc1C(c1ccccc1OC)N1CCSCC1 (configuration not stated) | -0.522
CC(=O)CCS(=O)(=O)c1ccc(C)c(C)c1 | 1.88
CCCSc1nc2c(c(=O)n(C)c(=O)n2C)n1Cc1ccc(C)cc1 | 1.94
CC(=O)Nc1ccc(S(=O)(=O)N2CCSCC2)cc1 | -0.0119
CC1CCN(Cc2nc3c(c(=O)n(C)c(=O)n3C)n2CCc2ccccc2)CC1 | 0.377
O=[n+]1c2c(n([O-])c3cc(Br)ccc31)CCC2 | -0.651
Oc1c(C(c2cccs2)N2CCN(c3ccc(F)cc3)CC2)sc2ncnn12 (configuration not stated) | -1.14
CC1Oc2ccccc2N(Cc2cccnc2)C1=O (configuration not stated) | 6.15 (active)
Cc1cc(=O)n2nc(N3CCCC3C(=O)NCCCN3CC(C)CC(C)C3)sc2n1 (configuration not stated) | -0.000281
COc1ccc(-c2cc(C(F)(F)F)n3nc(C(=O)N4CCOCC4)c(Cl)c3n2)cc1 | -1.29
CCOc1ccccc1C1CC(c2ccc(Cl)cc2)Nc2nc(N)nn21 (configuration not stated) | 1.36
CCN1CCN(C(=O)c2ccccc2N(C)S(=O)(=O)c2ccc(C)cc2)CC1 | 0.228
